High-throughput results as filed in PubChem BioAssay.
Most compounds without a hit are left out; they make up all but 2.6% or so of the library.
APOBEC3G inh: APOBEC3G (human) deaminase inhibition; Q9HC16; recombinant A3G, ssDNA deamination FAM/TAMRA fluorescence; inhibition, % at 20 µM; 0.28% of 330,000 active; AID 493012;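 active = inhibition of at least 40% at 20 µM, with no more than 30% in the related APOBEC3A deaminase screen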;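 note: plate controls were DMSO wells with A3G for no effect and wells lacking A3G enzyme for full effect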
PABP polyA inh: blocks human PABP binding to poly(A) RNA; fluorescence polarization; calls only at 35 µM; 1% of 290,000 active; AID 2014;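 note: calls also rest on retests at 20 µM and on dose response follow-up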
PABP1 MLLE inh: blocks PAM2 peptide binding to the PABP1 MLLE domain; GST-MLLE / FITC-PAM2 fluorescence polarization; 0.36% of 360,000 active; AID 588489; inhibition, % at 20 µM; P11940; in the data active = inhibition above about 35%, passing the limit was not always enough;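 note: plate controls were DMSO wells with GST-MLLE for no effect and wells lacking GST-MLLE protein for full effect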
eIF4H FP inh: inhibitors of RNA binding by human eIF4H. Q15056. eIF4H fluorescence polarization binding assay. inhibition, % at 35 µM. 0.94% of 290,000 active. AID 2012;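 note: calls also rest on retests at 20 µM and on dose response follow-up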
A3A deaminase: blocks human APOBEC3A ssDNA deamination. P31941. recombinant A3A, FAM/TAMRA ssDNA deamination fluorescence. 0.41% of 330,000 active. inhibition, % at 20 µM;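 active = at least 40% inhibition at 20 µM here, with at most 30% in a related deaminase screen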;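 note: plate controls were A3A with DMSO for no effect and wells lacking A3A enzyme for full effect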
Target sequence (P31941 whole entry, looked up): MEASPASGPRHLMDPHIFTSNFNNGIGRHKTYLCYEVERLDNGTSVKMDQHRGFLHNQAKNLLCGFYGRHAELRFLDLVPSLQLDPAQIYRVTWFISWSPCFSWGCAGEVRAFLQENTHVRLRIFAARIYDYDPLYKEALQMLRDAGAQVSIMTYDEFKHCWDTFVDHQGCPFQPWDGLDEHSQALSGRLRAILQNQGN
PHOSPHO1 block: blocks human PHOSPHO1 phosphatase activity. Q8TCT1. recombinant PHOSPHO1, absorbance phosphatase assay. inhibition, % at 13.3 µM. 1.1% of 290,000 active. AID 1565; in the data active = inhibition above about 60%
* = called active by the depositor; i = inactive; ? = inconclusive; . = no result shown; + = active, no number. Unless noted, the rule behind the calls is not given here.

SMILES | APOBEC3G inh | PABP polyA inh | PABP1 MLLE inh | eIF4H FP inh | A3A deaminase | PHOSPHO1 block
COc1ccc(S(=O)(=O)N(C)C[C@@H]2OCCCC[C@@H](C)Oc3ccc(NC(=O)NC(C)C)cc3C(=O)N([C@H](C)CO)C[C@@H]2C)cc1 | . | . | -39.1 | . | . | .
CCN(CC)CCCN1C(=O)CSC1c1ccc([N+](=O)[O-])cc1 (stereo unspecified) | 1.7 | i | 42.4* | -14.3 | 2.8 | 28.8
Cc1ccc(C)c(N2CCN(C(=O)CCc3nc(-c4cccc(Cl)c4)no3)CC2)c1 | 3.4 | . | -4.7 | . | 0.1 | .
S=c1[nH]nc(Cc2ccccc2)n1-c1ccccc1 | 38.1 | i | -11.8 | -1.9 | -4.1 | 28.1
Cc1cc(C)c(NC(=O)NC(=O)c2ccc(F)cc2)c(C)n1 | 2.0 | + | 3.8 | 76.5* | -1.5 | 21.6
Brc1cc2c(cc1CSc1ncccn1)OCO2 | -8.5 | i | -2.8 | -11.5 | -4.2 | 16.0
CCCCC1NC(C(=O)O)CS1 (stereo unspecified) | -2.5 | i | 38.1* | -2.2 | 1.2 | -4.6
COCCN(CCOC)Cc1cc(=O)oc2cc(OC)ccc12 | . | . | -8.3 | . | . | .
Cc1ccc(CC(=O)NNC(=O)c2ccncc2)cc1C | 37.4 | . | 56.8* | . | 3.0 | .
C[C@H]1CN([C@@H](C)CO)C(=O)CCCn2nncc2CO[C@H]1CN(C)C(=O)c1cc(-c2ccccc2)on1 | . | . | 6.8 | . | . | .
CCc1cc2c(=O)nc3n(c2s1)Cc1ccccc1/C3=C(/O)c1cccc([N+](=O)[O-])c1 | -7.4 | + | 13.9 | 51.8* | -13.6 | 9.7
COc1ccccc1CN(Cc1cc2cc(C)ccc2[nH]c1=O)Cc1nnnn1Cc1ccco1 | 5.1 | i | -19.0 | 26.9 | 7.2 | 2.8
COc1cc(CNn2c(C)n[nH]c2=S)cc(Cl)c1OCc1ccccc1 | -7.7 | i | -18.8 | -5.8 | -4.2 | 83.7*
CCN1C(=O)Nc2cccc3cccc1c23 | -5.2 | . | -1.6 | . | -4.6 | .
COc1ccc(OC)c(S(=O)(=O)N2CCN(C(=O)c3cc(C4CC4)nn3-c3ccccc3)CC2)c1 | -5.1 | . | 67.8* | . | -3.4 | .
CCCCc1ccc(-c2csc(/C(C#N)=C\c3ccco3)n2)cc1 | -2.9 | i | -61.7 | 55.2* | -1.8 | 18.6
CCOC(=O)CNC(=O)c1cn(CC)c(=O)c2cc(OC)c(OC)cc12 | 2.8 | i | 5.2 | 12.6 | 0.9 | 17.5
COc1ccc(S(=O)(=O)N2CCCC2)cc1C(C)C | -3.8 | i | -8.6 | -6.6 | 0.4 | 39.4
O=C(Nc1cccc(Cl)c1)c1ccc2c(c1)SC1=NS(=O)(=O)CCN12 | . | i | 16.4 | 0.8 | . | 7.7
COc1ccc(/C(C)=N\NC(=O)CSc2nnc(C)s2)cc1 | -6.6 | i | 48.2* | -7.8 | -2.0 | -3.4
COC(=O)COC(=O)CC(CC(N)=O)c1ccccc1 (stereo unspecified) | -7.0 | i | -4.4 | -2.4 | -3.0 | -24.9
CC(C)C(NC(=O)c1ccc(C(C)(C)C)cc1)C(=O)Nc1cccc(S(N)(=O)=O)c1 (stereo unspecified) | -7.1 | i | -5.8 | -3.3 | 0.9 | 10.8
O=c1cc(-c2ccccc2Cl)oc2cccc(O)c12 | -11.0 | i | 7.3 | -5.8 | -2.9 | -16.0
CCC1(C)Cc2ccccc2/C(=C/C(=O)N2CCCCC2)N1 (stereo unspecified) | -3.8 | + | 23.9 | 29.7 | -1.3 | 26.0
Cc1ccnc(NC(=O)CCC(=O)N(CC(=O)NC(C)(C)C)Cc2ccc3c(c2)OCO3)c1 | -3.8 | i | 8.1 | 2.5 | 0.3 | -8.7
SMILES | APOBEC3G inh | PABP polyA inh | PABP1 MLLE inh | eIF4H FP inh | A3A deaminase | PHOSPHO1 block
CCN(CC)c1ccc(NC(=O)COc2ccccc2C#N)cc1S(=O)(=O)Nc1ccc(OC)cc1 | -5.6 | i | 6.5 | -3.8 | 1.7 | -3.3
CC1C2(C)OCC(C#N)(C(=N)O2)C1(C#N)C#N (stereo unspecified) | -9.7 | + | . | 62.7* | -3.1 | 14.7
O=C(CSc1ccc2nnc(-c3cccc(F)c3)n2n1)N1CCCc2ccccc21 | -10.5 | i | 3.1 | -4.9 | -7.7 | -20.6
C(=Nc1ccccc1)c1ccc[nH]1 | . | . | -6.3 | . | . | .
Nc1cccn2c(-c3ccc(Cl)c(Cl)c3)cnc12 | -5.1 | + | -49.1 | 94.9* | -5.1 | 24.4
O=C(Nc1cc2cc([N+](=O)[O-])ccc2oc1=O)c1cccs1 | -3.9 | + | . | -17.7 | 0.6 | 12.3
CCCCCn1nc(C)c(/C=N\NC(=O)c2cc(C)oc2C)c1C | -10.7 | i | 2.3 | -8.3 | -5.4 | 0.1
CCCCn1c(N)c(N(CC)C(=O)c2c(CC)noc2C)c(=O)[nH]c1=O | -6.5 | . | 19.4 | . | 2.2 | .
